A selection: hits, their analogues and other compounds. The true share with any hit is near 6.6%.
Beta apoptosis: beta cell apoptosis inhibition; INS-1E cytokine-induced death, ATP luminescence, 48 h; percent of positive-control rescue, neutral wells zero; protection from apoptosis, % (concentration not given with the values); actives 0.8% (n = 300,000); AID 435005;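 active means Every replicate reaches about 75%, or at least half do and their mean reaches it too, limit read from the data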;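 further: 0% = cytokine-treated negative control wells and 100% = positive control rescue; higher means more ATP so stronger rescue from cytokine killing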
CSC inhib: blocks cancer stem cells; cancer stem cell-like cells viability, luminescence; AID 2717; inhibition, % at 7.5 µM; actives 1.1% (n = 300,000); in the data active means inhibition above about 75%; tested in HMLE shEcad cells
Mdm2-MdmX inh: human Mdm2/MdmX binding inhibition | SaOS-2 split-luciferase Mdm2/MdmX complementation, luminescence | O15151+Q00987 | inhibition, % at 8 µM | actives 3% (n = 330,000) | AID 485346;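 active means inhibition of at least 50% at 8 µM in the primary screen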
Target sequence (O15151 whole entry, looked up): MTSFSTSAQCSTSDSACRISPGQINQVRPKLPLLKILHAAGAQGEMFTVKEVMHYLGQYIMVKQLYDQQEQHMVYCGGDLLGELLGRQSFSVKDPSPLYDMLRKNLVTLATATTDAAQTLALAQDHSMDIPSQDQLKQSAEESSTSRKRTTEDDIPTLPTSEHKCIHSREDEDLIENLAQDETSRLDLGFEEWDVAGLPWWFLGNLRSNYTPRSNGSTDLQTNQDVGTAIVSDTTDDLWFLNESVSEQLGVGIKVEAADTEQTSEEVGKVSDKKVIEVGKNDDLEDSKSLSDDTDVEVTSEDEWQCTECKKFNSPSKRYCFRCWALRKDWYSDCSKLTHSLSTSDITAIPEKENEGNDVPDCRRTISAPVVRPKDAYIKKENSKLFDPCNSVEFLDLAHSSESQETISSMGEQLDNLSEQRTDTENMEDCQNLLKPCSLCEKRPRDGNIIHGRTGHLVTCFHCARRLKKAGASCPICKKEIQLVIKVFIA
Target sequence (Q00987 whole entry, looked up): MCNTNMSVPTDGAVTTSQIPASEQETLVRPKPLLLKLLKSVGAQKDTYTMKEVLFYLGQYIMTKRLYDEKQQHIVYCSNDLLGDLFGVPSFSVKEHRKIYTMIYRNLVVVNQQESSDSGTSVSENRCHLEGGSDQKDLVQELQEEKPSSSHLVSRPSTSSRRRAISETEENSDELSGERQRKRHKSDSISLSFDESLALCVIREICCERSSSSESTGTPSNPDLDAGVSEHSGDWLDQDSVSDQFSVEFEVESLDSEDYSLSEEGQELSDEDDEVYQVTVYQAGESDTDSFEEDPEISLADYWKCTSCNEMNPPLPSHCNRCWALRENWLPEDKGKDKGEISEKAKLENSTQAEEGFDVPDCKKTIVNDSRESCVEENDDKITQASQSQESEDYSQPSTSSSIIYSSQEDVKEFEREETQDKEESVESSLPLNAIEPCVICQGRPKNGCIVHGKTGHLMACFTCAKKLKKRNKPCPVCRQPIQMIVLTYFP
GRIN3A LBD mod: modulators (binders) of human NR3A ligand-binding domain. NR3A LBD differential scanning fluorimetry, Tm shift; 0% = protein alone, 100% = glycine-bound protein. Tm shift relative to glycine control, % at 25 µM. actives 2.5% (n = 340,000). AID 1259313;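 active means melting temperature shift of at least 10% of the positive control shift, at one fixed dose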
Gli-Sufu block: Gli-Sufu pathway antagonism; Sufu-KO-LIGHT fibroblasts, Gli luciferase reporter luminescence; inhibition, % at 5 µM; actives 0.74% (n = 340,000); AID 588413;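 active means inhibition above about 55%, limit read from the data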;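 further: 0% = DMSO-treated cells and 100% = wells with medium but no cells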
MPTP inh: inhibitors of mitochondrial permeability transition pore. isolated mouse mitochondria, Ca2+ swelling absorbance, 30 min. inhibition, % at 10 µM. actives 1.4% (n = 360,000). AID 602449;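 active means inhibition of 50% or more, scaled per plate between neutral and stimulator controls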;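 further: 0% = DMSO wells given calcium and 100% = 1 mM EGTA wells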
Mdm2-MdmX conf: confirmation of human Mdm2/MdmX interaction inhibitors; shares compounds with Mdm2-MdmX inh; AID 489028; inhibition, % at 8 µM; Mdm2-MdmX binding, luminescent assay; actives 55% (n = 10,000); in the data active means inhibition above about 40%
FLuc counter: counter-screen for Mdm2/MdmX inhibitors: full-length luciferase. shares compounds with Mdm2-MdmX inh. SaOS-2 full-length luciferase counterscreen, luminescence. inhibition, % at 8 µM. actives 77% (n = 6,200);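 active means mean inhibition at 8 µM reaching about 37%, which flags the compound as non-specific, limit read from the data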;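 further: p53-null SaOS-2 cells with luciferase driven by a doxycycline-inducible promoter; compound on cells about two nights before reading with doxycycline added after day one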
Active calls of the source: *.

What do the screens show for `C=CCCC(=O)Nc1nc(C)c(-c2csc(Nc3ccc(Cl)cc3Cl)n2)s1`?
Beta apoptosis: -4; CSC inhib: 38; Mdm2-MdmX inh: 54*; GRIN3A LBD mod: 12*; Gli-Sufu block: -1; MPTP inh: 0; Mdm2-MdmX conf: -17

Results for COC(=O)[C@]12CCCCC=C1N(CCC1=CCCCC1)C(=O)[C@H](CC(=O)NCCC(C)C)C2 ?
MPTP inh: -3

How did CC(C)c1nnc(NC(=O)CCc2ccccc2)s1 do in these assays?
Beta apoptosis: 2; CSC inhib: 4; Mdm2-MdmX inh: -4; GRIN3A LBD mod: 0; Gli-Sufu block: -7; MPTP inh: 0

What do the screens show for `CCN(CC)CCNC(=O)c1cc(-c2cccnc2)nc2ccc(S(=O)(=O)N3CCC(C)CC3)cc12`?
Beta apoptosis: 6; CSC inhib: -13; Mdm2-MdmX inh: 100*; GRIN3A LBD mod: 0; Gli-Sufu block: 3; MPTP inh: 0; Mdm2-MdmX conf: 76*; FLuc counter: 53*

What do the screens show for `Cc1[nH]c2ccccc2c1C(c1ccccn1)N1CCCC1` (centres undefined)?
Beta apoptosis: -3; CSC inhib: 14; Mdm2-MdmX inh: 31; GRIN3A LBD mod: -1; Gli-Sufu block: -2; MPTP inh: 1

Results for COC(=O)C[C@@H]1CC[C@@H](NC(=O)C2CCC2)[C@@H](CO)O1 ?
MPTP inh: -2

How did COC(=O)c1ccc(C(C(=O)NCc2ccccc2)N(Cc2cccs2)C(=O)c2cnccn2)cc1 (centres undefined) do in these assays?
Beta apoptosis: -3; CSC inhib: -5; Mdm2-MdmX inh: 14; GRIN3A LBD mod: -4; Gli-Sufu block: -28; MPTP inh: 1

How did CC(OC(=O)c1cccc(-n2cnnn2)c1)C(=O)c1ccccc1 (centres undefined) do in these assays?
Beta apoptosis: -9; CSC inhib: 0; Mdm2-MdmX inh: 13; GRIN3A LBD mod: 3; Gli-Sufu block: -18; MPTP inh: -1

How did C#CCn1c(=NC(=O)c2cccs2)sc2cccc(OCC)c21 do in these assays?
Beta apoptosis: 4; CSC inhib: -14; Mdm2-MdmX inh: 64*; GRIN3A LBD mod: -1; Gli-Sufu block: -6; MPTP inh: 1; Mdm2-MdmX conf: -4

Results for COc1ccc(S(=O)(=O)NCC(c2ccc3c(c2)OCO3)N2CCN(c3ccccc3)CC2)cc1 (centres undefined) ?
Beta apoptosis: -2; Mdm2-MdmX inh: 25; GRIN3A LBD mod: 3; Gli-Sufu block: 5; MPTP inh: -1

How did COC(=O)c1ccc(Cl)c(NS(=O)(=O)c2ccc3c(c2)OCCO3)c1 do in these assays?
Beta apoptosis: 2; CSC inhib: 41; Mdm2-MdmX inh: 53*; GRIN3A LBD mod: 5; Gli-Sufu block: 27; MPTP inh: 1; Mdm2-MdmX conf: 47*; FLuc counter: 55*

What do the screens show for `CCC1Oc2ccccc2N(CC(=O)NCCC2=CCCCC2)C1=O` (centres undefined)?
Beta apoptosis: 2; CSC inhib: 10; Mdm2-MdmX inh: 60*; GRIN3A LBD mod: -1; Gli-Sufu block: -39; MPTP inh: 3; Mdm2-MdmX conf: 9

What do the screens show for `O=C(Nc1ccccc1)NC1CCCCCCC1`?
CSC inhib: 2; Mdm2-MdmX inh: -16; GRIN3A LBD mod: -2; Gli-Sufu block: -36; MPTP inh: 15

How did O=c1[nH]nc2c3ccccc3occ1-2 do in these assays?
MPTP inh: 9

What do the screens show for `CN1CCN(c2cc(-c3ccc4ccccc4c3)nc3ccnn23)CC1`?
MPTP inh: 1
